Shown are actives, neighbours in structure and some others; about 1.2% of the full set was active somewhere.
FBPA Giardia inh: blocks Giardia fructose-bisphosphate aldolase activity; Potency, µM (top dose mostly 59.6 µM), actives largely listed as inhibitors; purified Giardia FBPA; 290,000 tested, 0.71% active; further: nearly all actives have a fitted effect of over 55% in size
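Giardia FBPA (40 nM reagent) was preincubated 10 min at RT with compound (up to 57.5 uM final), then substrate plus GAPDH/TPI/NAD/arsenate coupling system with diaphorase/resazurin was added; resorufin fluorescence (525/598 nm) was read after 20 min.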
AMA1 RON2 block: inhibitors of Plasmodium falciparum AMA1-RON2 interaction; AlphaScreen AMA1-biotinylated RON2 peptide binding; 360,000 tested, 0.2% active; Potency, µM (series often up to 58.2 µM), usual class: inhibitors; further: nearly all actives have a fitted effect of over 45% in size
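AMA1 (3D7) with his tag at 25 nM final met compounds first, then biotinylated RON2 peptide at 25 nM; detection used donor plus acceptor beads, 10 µg/mL apiece, read by AlphaScreen after 30 min at room temperature.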
Tb PYK inh: blocks Trypanosoma brucei pyruvate kinase | TbPYK enzyme, Kinase-Glo Plus ATP luminescence, 45 min | Q57TT1 | 410,000 tested, 0.12% active | AID 624173 | Potency, µM (series often up to 76.8 µM), usual class: inhibitors; further: nearly all actives have a fitted effect of over 50% in size
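Activity of T. brucei pyruvate kinase was followed by Kinase-Glo Plus luminescence after the enzyme reacted 45 min at room temperature with 130 uM ADP (final) and substrate. Test compounds were added before ADP at multiple concentrations.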
LmPK inhibitor: inhibitors of Leishmania mexicana pyruvate kinase | Q27686 | purified LmPK, Kinase-Glo ATP luminescence, 1 h | Potency, µM (series often up to 57.5 µM), actives largely listed as inhibitors | 290,000 tested, 0.37% active | AID 1721
Target sequence (Q27686 whole entry, looked up): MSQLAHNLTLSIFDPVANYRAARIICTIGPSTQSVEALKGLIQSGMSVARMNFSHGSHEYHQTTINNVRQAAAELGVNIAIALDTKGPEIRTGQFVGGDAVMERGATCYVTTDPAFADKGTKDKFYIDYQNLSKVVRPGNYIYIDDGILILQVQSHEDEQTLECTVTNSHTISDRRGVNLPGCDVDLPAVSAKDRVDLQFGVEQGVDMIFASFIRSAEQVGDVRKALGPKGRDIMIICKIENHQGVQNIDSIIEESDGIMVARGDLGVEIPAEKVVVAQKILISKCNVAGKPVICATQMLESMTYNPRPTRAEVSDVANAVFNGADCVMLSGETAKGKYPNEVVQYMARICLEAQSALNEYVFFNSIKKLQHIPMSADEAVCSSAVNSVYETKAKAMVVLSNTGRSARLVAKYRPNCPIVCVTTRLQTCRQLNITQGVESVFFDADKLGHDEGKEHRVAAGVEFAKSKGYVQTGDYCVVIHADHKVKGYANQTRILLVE
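Screened at intermediate enzyme activity to detect both inhibitors and activators: LmPK at 0.1 nM, with a 0.5 nM enzyme column as activation reference. PEP 0.5 mM, ADP 0.1 mM; ATP detected by luminescence after 1 h.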
NS1 function inh: inhibitors of influenza NS1 protein function; Potency, µM (highest dose often 46.1 µM); 270,000 tested, 0.4% active; AID 2326; calls by dose curve; further: actives are rising curves; nearly all actives have a fitted effect of over 50% in size
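In this qHTS, NS1 from influenza A is expressed in budding yeast, where it slows growth. Cells are switched from glucose to 2% galactose medium (pH 6.0, -URA), treated with compound, and growth recovery is read at OD600.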
Hits are given with their value; 0 = inactive; ? = inconclusive; - = no result shown. Unless noted, the call rests on the fitted dose curve; in most records, active means well fitted curve in the direction sought with a large enough effect; inconclusive means small, poorly fitted or top-dose-only effect, or another doubt; inactive means no such curve, though single readings can be large; an effect the other way counts as inactive or inconclusive.

SMILES | FBPA Giardia inh | AMA1 RON2 block | Tb PYK inh | LmPK inhibitor | NS1 function inh
CCOC(=O)c1c(N)sc(C(=O)Nc2ccc3c(c2)OCO3)c1C | 0 | 0 | 0 | 5.01µM | 0
CCOc1ccc(CCNC(=O)COC(=O)Cc2ccc(F)cc2)cc1OCC | - | 0 | 0 | - | -
COc1ccccc1N1CCN(/N=C/C=C\c2ccco2)CC1 | 0 | ? | 0 | 0 | 0
Cc1nn(-c2ccccc2)c2sc(C(=O)O)cc12 | ? | 0 | 0 | 0 | 0
COC(=O)[C@@]1(Cc2ccccc2)[C@H]2c3cc(C(=O)N(C)C)n(CCF)c3C[C@H]2CN1C(=O)c1ccccc1 | 0 | - | - | - | -
O=C(NC1=NCCS1)C1COc2ccccc2O1 (stereo unspecified) | 0 | 0 | 0 | 15.8µM | 0
CN(Cc1nc(C(c2ccccc2)c2ccccc2)no1)CC1COCCO1 (stereo unspecified) | 0 | 0 | 0 | 14.1µM | 0
Cc1ccccc1S(=O)(=O)O[C@@H]1NS(=O)(=O)c2ccccc21 | - | - | - | - | 0
N/C(=N\OC(=O)c1cccs1)c1cccc(Br)c1 | 0 | 0 | 0 | 15.8µM | 0
CCOc1ccc(NC(=O)c2sc3nc4n(c(=O)c3c2C)CCCC4)cc1 | - | - | 0 | - | -
COc1ccccc1N1CCN(/N=C/c2cccc(Cl)c2)CC1 | 0 | 14.1µM | 0 | 0 | 0
CC(=O)NN1C(=O)/C(=C/c2ccc(Br)o2)SC1=S | ? | 32µM | ? | 0 | 0
Cc1ccc(/C(N)=N/OC(=O)c2cccs2)cc1 | 0 | 0 | 0 | ? | 0
NCC1O[C@@H](OC2C(N)C[C@H](N)[C@@H](O[C@H]3OC(CO)C(O)C(N)C3O)C2O)C(N)C(O)C1O (stereo partly specified) | 0 | - | 0 | - | -
Brc1ccc(-c2nc3ccccc3s2)s1 | 0 | 0 | 0 | 28.2µM | 0
O=C(NC(=S)Nc1cccc(NC(=O)c2ccccc2)c1)c1cccc([N+](=O)[O-])c1 | 0 | 0 | 0 | 0 | 0
CC12Cc3cnoc3C=C1CCC1C2CCC2(C)C1CCC2(C)O (stereo unspecified) | - | 0 | 0 | - | -
Oc1ccc(-c2cn3ccccc3n2)cc1 | 0 | 0 | 0 | 22.4µM | 0
Cc1nc2c(ncn2-c2ccccc2)c(=O)n1NC(=O)CN1CCCCC1 | 0 | 0 | 0 | 0 | 0
O=[N+]([O-])c1ccccc1/C=N\N1CCN(Cc2ccccc2Cl)CC1 | 0 | 20µM | 0 | 0 | 0
CCN(CC)CCN=Cc1c(O)n(CCc2ccccc2)c(=O)[nH]c1=O | 0 | 0 | 0 | 0 | ?
c1ccc(-c2nc3ccccc3s2)nc1 | 0 | 0 | 0 | 11.2µM | 0
C=Cc1ccc(N=Cc2c(O)ccc3ccccc23)cc1 | 14.1µM | 0 | 0 | 0 | 0
O=C(CCCn1c(=O)oc2ccccc21)N1CCc2ccccc2C1 | 0 | ? | 0 | 0 | 0
c1ccc(Nc2ncnc3ccc(-c4cccnc4)cc23)cc1 | 0 | - | - | - | -
SMILES | FBPA Giardia inh | AMA1 RON2 block | Tb PYK inh | LmPK inhibitor | NS1 function inh
Cc1ccc(S(=O)c2ccc([N+](=O)[O-])c3nonc23)cc1 (stereo unspecified) | - | 0 | 6.31µM | - | -
CC(C)Cn1c(Cc2ccccc2)n[nH]c1=S | 0 | 0 | ? | 11.2µM | ?
CC(C)(C=O)C1=CC(=O)c2ccccc2C1=O | ? | 0 | ? | 13µM | 0
COc1ccccc1-n1c(CCn2nc(C)c(Br)c2C)n[nH]c1=S | 0 | 0 | 3.5µM | ? | 0
COc1cccc(C=Nc2cc(C)on2)c1O | 0 | 0 | 0 | 15.8µM | 0
CCCNS(=O)(=O)c1ccc2nc(NC(=O)c3ccc(F)cc3)sc2c1 | - | - | 1µM | - | -
O=C1c2cccc(Cl)c2C(=O)c2c1cccc2N1CCCC1 | - | 6.31µM | 0 | - | -
O=C(Nc1nccs1)c1cnccn1 | 0 | 0 | 0 | 0 | 0
COc1ccc(N2CCN(C(CNS(=O)(=O)c3ccc(OC)c(C)c3)c3ccco3)CC2)cc1 (stereo unspecified) | - | - | 0 | - | -
CC1=c2c(oc3cc(O)c(Nc4c(C)cc(O)cc4O)c(C)c23)=CC(=O)C1=Nc1c(C)cc(O)cc1O | - | - | - | - | 0
C=CC(C)n1c(Br)nc2c1c(=O)[nH]c(=O)n2C (stereo unspecified) | 0 | 0 | 0 | 0 | 0
c1ccc(CCNC2=NCCS2)cc1 | 0 | 0 | 0 | 0 | 0
CCOC(=O)COc1ccc2c(C#N)c3ccccn3c2c1 | 5.61µM | 0 | 0 | 0 | 0
O=C1C2C3C=CC(CO)(O3)C2C(=O)N1c1ccccc1-c1ccccc1 (stereo unspecified) | 0 | 0 | ? | 18µM | 0
Clc1nssc1=Nc1nncs1 | - | 0 | 5µM | - | -
CC1CCCC(C)N1/N=C/C=C/c1ccccc1[N+](=O)[O-] (stereo unspecified) | 0 | 15.8µM | 0 | 0 | -
CC(C)(C)OC(=O)N1CCC(c2c(C(=O)NCCN3CCC(Cc4ccccc4)CC3)cnn2-c2cccc(Cl)c2)CC1 | - | - | 0 | - | -

Screening results: PubChem BioAssay, National Center for Advancing Translational Sciences (NCATS)
